# How the values were obtained:
# [1] = biological target: T1, Ephrin type-B receptor 1 (Homo sapiens) (UniProt P54762); conditions: at 10 µM
# T1 sequence (whole entry): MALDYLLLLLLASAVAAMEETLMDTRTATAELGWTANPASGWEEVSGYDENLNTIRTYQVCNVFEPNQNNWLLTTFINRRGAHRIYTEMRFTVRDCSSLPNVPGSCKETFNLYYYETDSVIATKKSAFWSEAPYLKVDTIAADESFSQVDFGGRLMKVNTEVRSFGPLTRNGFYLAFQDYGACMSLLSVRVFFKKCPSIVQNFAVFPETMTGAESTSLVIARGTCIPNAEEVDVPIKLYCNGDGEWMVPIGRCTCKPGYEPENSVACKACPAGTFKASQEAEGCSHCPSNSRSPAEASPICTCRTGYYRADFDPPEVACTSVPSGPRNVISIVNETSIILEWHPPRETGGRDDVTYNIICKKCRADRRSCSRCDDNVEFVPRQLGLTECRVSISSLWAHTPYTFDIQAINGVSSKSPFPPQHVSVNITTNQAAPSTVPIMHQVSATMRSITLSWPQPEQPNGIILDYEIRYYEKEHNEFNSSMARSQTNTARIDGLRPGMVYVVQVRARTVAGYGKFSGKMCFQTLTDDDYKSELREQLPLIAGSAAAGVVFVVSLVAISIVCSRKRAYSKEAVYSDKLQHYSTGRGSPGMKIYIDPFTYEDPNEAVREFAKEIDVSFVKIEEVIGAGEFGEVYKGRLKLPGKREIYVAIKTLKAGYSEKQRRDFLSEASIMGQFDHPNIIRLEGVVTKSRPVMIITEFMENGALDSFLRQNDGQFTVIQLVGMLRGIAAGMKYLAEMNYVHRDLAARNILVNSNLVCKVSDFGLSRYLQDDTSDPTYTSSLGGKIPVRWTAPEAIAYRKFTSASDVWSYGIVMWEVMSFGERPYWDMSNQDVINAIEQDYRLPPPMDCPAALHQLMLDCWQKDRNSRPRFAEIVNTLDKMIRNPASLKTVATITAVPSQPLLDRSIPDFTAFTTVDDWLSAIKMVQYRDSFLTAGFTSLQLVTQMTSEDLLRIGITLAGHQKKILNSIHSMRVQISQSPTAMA
# [2] = biological target: T2, Ephrin type-B receptor 2 (Homo sapiens) (UniProt P29323); conditions: at 1 µM
# T2 sequence (whole entry): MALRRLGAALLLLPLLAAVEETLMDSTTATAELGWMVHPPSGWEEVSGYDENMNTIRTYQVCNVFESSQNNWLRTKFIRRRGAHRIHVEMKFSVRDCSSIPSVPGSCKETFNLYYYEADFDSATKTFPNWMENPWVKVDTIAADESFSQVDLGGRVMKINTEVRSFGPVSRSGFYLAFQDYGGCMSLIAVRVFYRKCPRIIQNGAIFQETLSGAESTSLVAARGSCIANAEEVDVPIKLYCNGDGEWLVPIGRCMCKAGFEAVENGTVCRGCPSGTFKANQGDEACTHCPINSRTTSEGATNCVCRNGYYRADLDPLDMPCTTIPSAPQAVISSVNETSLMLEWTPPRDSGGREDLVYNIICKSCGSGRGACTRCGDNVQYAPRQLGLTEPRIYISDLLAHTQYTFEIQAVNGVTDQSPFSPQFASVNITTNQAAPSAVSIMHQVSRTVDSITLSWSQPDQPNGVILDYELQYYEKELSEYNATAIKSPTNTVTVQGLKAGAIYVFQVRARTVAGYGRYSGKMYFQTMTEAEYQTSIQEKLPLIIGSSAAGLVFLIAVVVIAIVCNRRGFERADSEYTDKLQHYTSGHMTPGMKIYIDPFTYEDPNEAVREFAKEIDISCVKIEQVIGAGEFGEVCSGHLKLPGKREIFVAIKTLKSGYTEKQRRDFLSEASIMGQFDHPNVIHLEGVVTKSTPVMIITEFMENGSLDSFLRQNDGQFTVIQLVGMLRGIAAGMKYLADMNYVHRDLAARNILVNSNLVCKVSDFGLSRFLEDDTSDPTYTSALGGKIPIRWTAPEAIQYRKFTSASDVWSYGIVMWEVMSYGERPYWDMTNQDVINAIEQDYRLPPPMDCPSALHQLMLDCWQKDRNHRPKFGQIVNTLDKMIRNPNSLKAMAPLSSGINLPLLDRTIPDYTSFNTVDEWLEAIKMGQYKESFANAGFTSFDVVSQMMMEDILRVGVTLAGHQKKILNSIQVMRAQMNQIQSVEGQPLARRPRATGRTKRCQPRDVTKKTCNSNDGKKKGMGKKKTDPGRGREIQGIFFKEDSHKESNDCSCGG
# [3] = biological target: T2, Ephrin type-B receptor 2 (Homo sapiens); conditions: at 10 µM
# [4] = biological target: T3, Ephrin type-B receptor 3 (Homo sapiens) (UniProt P54753); conditions: at 1 µM
# T3 sequence (whole entry): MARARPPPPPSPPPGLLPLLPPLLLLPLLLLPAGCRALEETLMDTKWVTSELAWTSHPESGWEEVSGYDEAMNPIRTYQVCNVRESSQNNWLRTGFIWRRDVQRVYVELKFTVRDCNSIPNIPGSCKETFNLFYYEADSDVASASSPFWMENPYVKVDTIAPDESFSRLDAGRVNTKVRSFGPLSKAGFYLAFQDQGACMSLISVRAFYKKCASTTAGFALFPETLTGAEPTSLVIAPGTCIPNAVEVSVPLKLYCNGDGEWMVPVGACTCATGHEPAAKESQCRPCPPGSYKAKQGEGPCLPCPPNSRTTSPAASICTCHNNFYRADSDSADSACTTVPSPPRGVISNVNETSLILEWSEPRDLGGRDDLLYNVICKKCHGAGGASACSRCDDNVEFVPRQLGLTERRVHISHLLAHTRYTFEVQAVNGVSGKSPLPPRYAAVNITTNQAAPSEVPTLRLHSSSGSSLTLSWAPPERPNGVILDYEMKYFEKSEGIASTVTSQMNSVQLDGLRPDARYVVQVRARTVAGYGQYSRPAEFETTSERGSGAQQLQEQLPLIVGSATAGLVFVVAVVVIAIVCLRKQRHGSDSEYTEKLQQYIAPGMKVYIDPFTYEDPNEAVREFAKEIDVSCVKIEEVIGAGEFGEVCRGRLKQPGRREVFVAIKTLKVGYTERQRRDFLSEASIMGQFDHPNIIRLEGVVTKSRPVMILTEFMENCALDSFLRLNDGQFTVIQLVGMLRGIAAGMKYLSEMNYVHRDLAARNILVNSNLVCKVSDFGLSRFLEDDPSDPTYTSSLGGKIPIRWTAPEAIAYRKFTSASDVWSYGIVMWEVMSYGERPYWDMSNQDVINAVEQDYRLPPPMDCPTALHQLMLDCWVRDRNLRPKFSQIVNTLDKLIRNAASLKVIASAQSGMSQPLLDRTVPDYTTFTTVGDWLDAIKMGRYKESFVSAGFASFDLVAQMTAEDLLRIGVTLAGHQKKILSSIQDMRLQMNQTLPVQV
# [5] = biological target: T3, Ephrin type-B receptor 3 (Homo sapiens); conditions: at 10 µM
# [6] = biological target: T4, Ephrin type-B receptor 4 (Homo sapiens) (UniProt P54760); conditions: at 1 µM
# T4 sequence (whole entry): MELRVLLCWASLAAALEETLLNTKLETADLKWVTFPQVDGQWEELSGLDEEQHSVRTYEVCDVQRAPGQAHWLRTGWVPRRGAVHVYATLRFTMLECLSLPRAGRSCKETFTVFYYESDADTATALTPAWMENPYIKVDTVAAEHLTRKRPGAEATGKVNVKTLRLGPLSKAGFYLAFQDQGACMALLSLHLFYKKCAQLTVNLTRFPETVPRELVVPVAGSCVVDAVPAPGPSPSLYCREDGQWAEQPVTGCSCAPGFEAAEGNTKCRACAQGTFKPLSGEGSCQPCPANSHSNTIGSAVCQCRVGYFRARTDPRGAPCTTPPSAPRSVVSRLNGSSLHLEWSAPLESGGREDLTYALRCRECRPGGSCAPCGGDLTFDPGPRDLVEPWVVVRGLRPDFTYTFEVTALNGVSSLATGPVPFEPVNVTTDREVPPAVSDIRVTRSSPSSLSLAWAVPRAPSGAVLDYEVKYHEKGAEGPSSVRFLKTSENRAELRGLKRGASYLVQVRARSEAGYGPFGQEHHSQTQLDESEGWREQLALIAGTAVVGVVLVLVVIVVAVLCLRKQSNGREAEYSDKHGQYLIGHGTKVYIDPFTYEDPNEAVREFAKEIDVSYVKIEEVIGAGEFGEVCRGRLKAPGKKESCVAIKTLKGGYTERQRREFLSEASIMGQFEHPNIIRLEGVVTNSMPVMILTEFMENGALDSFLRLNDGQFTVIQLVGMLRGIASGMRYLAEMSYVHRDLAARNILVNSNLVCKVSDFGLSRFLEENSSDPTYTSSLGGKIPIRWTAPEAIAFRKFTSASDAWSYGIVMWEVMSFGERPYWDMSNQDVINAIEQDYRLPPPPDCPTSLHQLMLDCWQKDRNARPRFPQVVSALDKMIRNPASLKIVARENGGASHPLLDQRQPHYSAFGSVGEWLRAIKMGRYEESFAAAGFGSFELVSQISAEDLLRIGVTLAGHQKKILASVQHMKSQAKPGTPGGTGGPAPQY
# [7] = biological target: T4, Ephrin type-B receptor 4 (Homo sapiens); conditions: at 10 µM
# [8] = biological target: Receptor tyrosine-protein kinase erbB-4 (Homo sapiens) (UniProt Q15303); conditions: at 1 µM
# Chain of Receptor tyrosine-protein kinase erbB-4 (Homo sapiens) (Q15303 whole entry): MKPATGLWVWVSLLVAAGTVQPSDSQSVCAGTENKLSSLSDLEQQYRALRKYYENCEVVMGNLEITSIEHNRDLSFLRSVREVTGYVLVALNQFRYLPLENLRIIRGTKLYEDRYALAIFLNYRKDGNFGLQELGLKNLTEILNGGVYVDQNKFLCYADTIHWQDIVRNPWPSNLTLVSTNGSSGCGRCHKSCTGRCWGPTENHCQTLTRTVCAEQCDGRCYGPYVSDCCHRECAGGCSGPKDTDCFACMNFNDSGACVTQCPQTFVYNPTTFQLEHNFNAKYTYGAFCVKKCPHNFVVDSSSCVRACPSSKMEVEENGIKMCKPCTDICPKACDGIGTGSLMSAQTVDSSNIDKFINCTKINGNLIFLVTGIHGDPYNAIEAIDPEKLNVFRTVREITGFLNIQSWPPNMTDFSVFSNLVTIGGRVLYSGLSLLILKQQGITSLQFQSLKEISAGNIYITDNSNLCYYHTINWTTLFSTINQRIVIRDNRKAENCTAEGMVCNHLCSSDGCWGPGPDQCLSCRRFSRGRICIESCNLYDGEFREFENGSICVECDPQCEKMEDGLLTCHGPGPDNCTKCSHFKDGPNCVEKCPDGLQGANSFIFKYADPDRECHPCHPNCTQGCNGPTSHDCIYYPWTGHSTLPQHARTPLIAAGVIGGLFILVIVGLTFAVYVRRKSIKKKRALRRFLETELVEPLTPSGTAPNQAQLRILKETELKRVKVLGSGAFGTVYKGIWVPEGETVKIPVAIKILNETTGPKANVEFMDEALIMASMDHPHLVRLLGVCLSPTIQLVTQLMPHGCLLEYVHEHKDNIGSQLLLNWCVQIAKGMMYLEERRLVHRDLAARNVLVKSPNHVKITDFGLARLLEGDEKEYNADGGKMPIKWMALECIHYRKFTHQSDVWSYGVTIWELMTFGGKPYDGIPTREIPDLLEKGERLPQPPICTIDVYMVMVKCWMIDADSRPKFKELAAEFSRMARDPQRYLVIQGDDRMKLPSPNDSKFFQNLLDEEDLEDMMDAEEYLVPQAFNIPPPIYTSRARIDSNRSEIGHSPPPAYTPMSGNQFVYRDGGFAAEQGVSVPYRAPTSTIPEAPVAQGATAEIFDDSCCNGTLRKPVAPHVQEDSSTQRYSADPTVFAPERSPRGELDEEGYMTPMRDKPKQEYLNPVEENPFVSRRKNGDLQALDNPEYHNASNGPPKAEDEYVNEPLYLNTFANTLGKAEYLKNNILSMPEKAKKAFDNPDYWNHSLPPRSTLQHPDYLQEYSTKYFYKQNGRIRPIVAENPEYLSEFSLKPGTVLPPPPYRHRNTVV
# [9] = biological target: Receptor tyrosine-protein kinase erbB-4 (Homo sapiens) (UniProt Q15303); conditions: at 10 µM
# [10] = biological target: Focal adhesion kinase 1 (Homo sapiens) (UniProt Q05397); conditions: at 1 µM
# Chain of Focal adhesion kinase 1 (Homo sapiens) (Q05397 2-1052 limits assumed): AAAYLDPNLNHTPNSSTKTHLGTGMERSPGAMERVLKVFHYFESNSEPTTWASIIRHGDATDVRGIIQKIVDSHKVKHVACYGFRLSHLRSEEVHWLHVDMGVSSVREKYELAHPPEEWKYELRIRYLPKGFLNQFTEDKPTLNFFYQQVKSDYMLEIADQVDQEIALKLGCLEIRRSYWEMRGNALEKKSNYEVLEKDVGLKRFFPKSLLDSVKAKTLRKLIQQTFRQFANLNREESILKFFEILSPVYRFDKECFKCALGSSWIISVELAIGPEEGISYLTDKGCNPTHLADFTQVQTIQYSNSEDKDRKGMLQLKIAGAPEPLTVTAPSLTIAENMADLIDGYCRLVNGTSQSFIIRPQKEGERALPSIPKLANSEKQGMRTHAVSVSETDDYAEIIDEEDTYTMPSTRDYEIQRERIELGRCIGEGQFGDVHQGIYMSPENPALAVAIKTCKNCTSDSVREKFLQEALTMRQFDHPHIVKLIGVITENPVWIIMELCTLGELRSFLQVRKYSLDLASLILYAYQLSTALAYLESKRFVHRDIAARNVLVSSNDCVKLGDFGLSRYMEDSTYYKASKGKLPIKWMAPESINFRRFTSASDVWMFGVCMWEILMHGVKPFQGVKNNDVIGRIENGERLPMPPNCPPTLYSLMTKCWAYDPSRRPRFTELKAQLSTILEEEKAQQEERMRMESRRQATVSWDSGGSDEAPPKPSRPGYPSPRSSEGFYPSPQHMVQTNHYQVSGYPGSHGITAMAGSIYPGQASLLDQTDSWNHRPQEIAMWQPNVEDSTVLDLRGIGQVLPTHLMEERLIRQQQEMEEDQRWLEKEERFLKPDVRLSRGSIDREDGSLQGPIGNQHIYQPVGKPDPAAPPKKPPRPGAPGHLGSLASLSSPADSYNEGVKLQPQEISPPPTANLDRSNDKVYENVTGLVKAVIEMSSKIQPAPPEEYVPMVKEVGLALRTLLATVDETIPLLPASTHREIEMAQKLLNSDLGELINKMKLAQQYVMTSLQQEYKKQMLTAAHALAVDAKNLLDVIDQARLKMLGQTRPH
compound,measurement,setting,value
Cn1cnc2cc3c(Nc4cccc(Br)c4)ncnc3cc21,residual activity,[1],42%
same,residual activity,[2],77%
same,residual activity,[3],5%
same,residual activity,[4],110% (inactive)
same,residual activity,[5],123%
same,residual activity,[6],31%
same,residual activity,[7],4%
same,residual activity,[8],72%
same,residual activity,[9],75%
same,residual activity,[10],82%

# Reference: ChEMBL document CHEMBL2218924, “A broad activity screen in support of a chemogenomic map for kinase signalling research and drug discovery” (Biochem J, 2013)
